Experimental findings from PubChem BioAssay (NCATS) are described below.

Assay [1] in a line: Cell Viability - MRC5 (AID 434; calls by dose curve;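 note: potency is the fitted concentration of half-maximal effect; cells exposed to compound for 40 hours at 37 °C; potency reflects cytotoxicity seen as loss of intracellular ATP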). To be noted: MRC5 lung fibroblast viability, qHTS. In outline:
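Decrease in intracellular ATP, quantified by luciferase light output, reflects compound toxicity toward MRC5 cells exposed for 40 hr in complete culture medium. Concentration-response curves, scaled between DMSO and 100 uM tamoxifen, gave AC50 values.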
A general note: Quantitative high-throughput screening tests each substance at several concentrations.

For assay [2], the target named is Mitogen-activated protein kinase 10 (Mus musculus) (UniProt Q61831). Description: JNK3 AlphaScreen Assay (AID 530; active = well fitted curve in either direction with a large enough effect, not every such curve was filed as active;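 note: kinase came from lysate of stimulated human HepG2 cells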; note: potency is the fitted concentration of half-maximal effect). Conditions: JNK3 lysate, c-Jun phosphorylation; series mostly up to 57.1 µM. The method in brief: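 Biotinylated GST-cJun(1-79) served as substrate for JNK3 in HepG2 lysates stimulated with IL-1beta and TNF-alpha. ATP was 10 uM final, pH 7.6. Ser73 phosphorylation was quantified by AlphaScreen (680 nm excitation).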
Background: Bead proximity is the source of the signal in Alpha formats.

The nature of assay [3]: Cell Viability - Mesenchymal (AID 546).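 Note: cells exposed to compound for 40 hours before reading; 0% = DMSO only and -100% = 100 µM tamoxifen.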 To be noted: mesenchymal cells viability, qHTS; series mostly up to 91.7 µM. The method in brief:
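In this qHTS cytotoxicity format, glomerulus-derived human mesenchymal kidney cells received compound for 40 hr, then luciferase-based ATP quantitation. Concentration-response data were fitted with the Hill equation.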

Assay [4] in a line: Cellular Toxicity (caspase-3) HUV-EC-C (AID 656).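 Note: 0% = DMSO basal and 100% = 100 µM tamoxifen.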 To be noted: HUV-EC-C cells, caspase-3 activation (apoptosis), vehicle = 0, 100 µM tamoxifen = 100%; series mostly up to 92.2 µM. The method in brief:
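Luminescent Caspase-Glo 3/7 readout after 16 h, 37 °C compound exposure of HUV-EC-C endothelial cells, 1000 per well, complete medium. AC50 derived by Hill fitting, with DMSO as baseline and 100 uM tamoxifen as full activation.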

The nature of assay [5]: Cellular Toxicity (caspase-3) H-4-II-E (AID 663).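 Note: cells exposed to compound for 16 hr before readout; 0% = DMSO basal and 100% = 100 µM tamoxifen.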 To be noted: H-4-II-E rat hepatoma; Potency: caspase-3 activation; series mostly up to 92.2 µM. The method in brief: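 Caspase 3/7 activation measured in H-4-II-E cells in complete culture medium after 16 hr treatment at 37 °C, using luciferase-coupled substrate readout; AC50 values come from Hill-equation fits of normalized concentration-response data.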

The nature of assay [6]: MultiTox-Fluor Cytotoxicity Assay - LYMP1-002 - Dead Cells (AID 960).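 Note: 0% = DMSO and 100% = tetraoctylammonium bromide; nearly all actives have a fitted effect of over 60% in size.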 Conditions: LYMP1-002 lymphoblastoid cells, dead-cell protease fluorescence; series mostly up to 46.1 µM. The method in brief: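 Readout: fluorescence at 485/520 from cell-impermeant bis-AAF-R110 cleaved by proteases leaking from damaged cells. LYMP1-002 lymphoblastoid line, 16 hr compound treatment at 37 C, concentration-response in qHTS format; Hill-equation AC50 values.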

Assay [7] is described as follows: MultiTox-Fluor Cytotoxicity Assay - LYMP1-003 - Live Cells (AID 962).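 Note: cells exposed to compound for 16 hours at 37 °C; 0% = DMSO only and full loss = 92 µM tetraoctylammonium bromide; cytotoxic hits lower the live-cell protease signal.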 Conditions: LYMP1-003 lymphoblastoid cells, MultiTox-Fluor live-cell protease fluorescence; series mostly up to 92.2 µM. In outline: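 Readout: live-cell fluorescence (Ex/Em=405/510) from GF-AFC cleavage after 60 min MultiTox-Fluor reagent at room temperature. Lymphoblastoid LYMP1-003 cells, 16 hr compound treatment, 37 C. Concentration-response fitted to standard Hill equation for AC50.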

A short description of assay [8]: Cell Viability - LYMP2-005 (AID 967).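 Note: plate controls were DMSO only for no effect and 92 µM tetraoctylammonium bromide control for full effect.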 Conditions: LYMP2-005 lymphoblastoid cell viability; series mostly up to 92.2 µM. The method in brief:
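LYMP2-005 human lymphoblastoid cells (2500/well) were treated with compounds for 24 h at 37 C. Intracellular ATP was then measured by CellTiter-Glo luminescence after 30 min at room temperature. AC50 values came from Hill-equation fits of qHTS concentration-response data.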

The nature of assay [9]: Cell Viability - LYMP2-023 (AID 975).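 Note: cellular ATP measured by luciferase luminescence as viability proxy; plate controls were DMSO only for no effect and 92 µM tetraoctylammonium bromide control for full effect; nearly all actives have a fitted effect of over 55% in size.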 To be noted: LYMP2-023 lymphoblastoid cell viability; series mostly up to 92.2 µM. In outline: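 CellTiter-Glo luminescence after 30 min at room temperature; decrease in intracellular ATP reflects toxicity. Cells: human lymphoblastoid line, 2500/well, 24 hr compound exposure at 37 C. AC50 fitted to standard Hill equation from concentration-response.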

A short description of assay [10]: Cell Viability - LYMP2-006 (AID 978). Note: % is set by controls: 0 for no effect and ±100 for the full control effect; nearly all actives have a fitted effect of over 60% in size. Conditions: LYMP2-006 lymphoblastoid cell viability, qHTS; series mostly up to 92.2 µM. The method in brief:
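Potency values are Hill-fit AC50s for decreases in intracellular ATP (CellTiter-Glo luminescence). LYMP2-006 lymphoblastoid cells, 2500 per well, were exposed to compound in complete culture medium for 24 hr at 37 C.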

Assay [11] can be described thus: Cell Viability - LYMP2-007 (AID 979).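 Note: cells exposed to compound for 24 h before reading; 0% = DMSO only and the negative end = 92 µM tetraoctylammonium bromide; nearly all actives have a fitted effect of over 60% in size.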 To be noted: LYMP2-007 lymphoblastoid cell viability; series mostly up to 92.2 µM. The method in brief: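 qHTS cytotoxicity: 2500 cells/well, 5 hr 37 C settle, compound 24 hr 37 C, CellTiter-Glo 30 min RT, luminescence. Decrease in ATP = toxicity. AC50 by standard Hill equation; tetraoctylammonium bromide positive control.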

The target of assay [12] is Vitamin D3 receptor (Homo sapiens) (UniProt P11473). The assay is described as follows: qHTS assay for small molecule antagonists of vitamin D receptor signaling (AID 588541; calls by dose curve;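 note: receptor activated by calcitriol during compound treatment; % is set by controls: 0 for no effect and ±100 for the full control effect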). To be noted: HEK293T VDR-UAS-bla, beta-lactamase ratio, antagonist mode; series mostly up to 76.7 µM. The method in brief: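 VDR-UAS-bla HEK293T cells (2000/well, 2% charcoal-stripped FBS) were treated with titrated compounds plus 1-alpha,25-dihydroxyvitamin D3 (50 nM or 3 nM final) for 16 h at 37 C. CCF4 beta-lactamase fluorescence was read; Hill fits gave IC50.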

Assay [13] has as its target Retinoic acid receptor RXR-alpha (Homo sapiens) (UniProt P19793). Description: qHTS assay for small molecule agonists of retinoid X receptor alpha signaling (AID 588544; calls by dose curve;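 note: 0% = DMSO basal wells and 100% = reference agonist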). To be noted: HEK293T RXRa-UAS-bla, beta-lactamase reporter, 18 h; series mostly up to 76.7 µM.
The target in assay [14] is Thyroid hormone receptor beta (Homo sapiens) (UniProt P10828). Description: qHTS assay for small molecule agonists of thyroid hormone receptor beta signaling (AID 588545; calls by dose curve). To be noted: TR-UAS-bla GripTite HEK 293, beta-lactamase ratio, agonist mode, 18 h; series mostly up to 76.7 µM. The method in brief:
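Agonist activity was read as beta-lactamase CCF4 fluorescence (405 ex, 460/530 em), scaled between DMSO (0%) and 10 nM T3 (100%), then Hill-fitted for EC50 and efficacy. HEK 293 TR-UAS-bla cells in 2% charcoal/dextran FBS medium were exposed 18 h at 37 C.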

The target in assay [15] is Nuclear receptor subfamily 1 group I member 2 (Rattus norvegicus) (UniProt Q9R1A7). Description: qHTS assay for small molecule activators of the rat pregnane X receptor (rPXR) signaling pathway (AID 651751; call rule not given here; note: 0% is about no effect). To be noted: rPXR reporter cells, luciferase (One-Glo), 24 h.
A short description of assay [16]: qHTS assay for small molecule activators of the human pregnane X receptor (PXR) signaling pathway (AID 720659; call rule not given here; note: 0% is about no effect). Conditions: DPX-2 HepG2 CYP3A4-luciferase, 24 h; series mostly up to 92.3 µM.
A short description of assay [17]: Cell Viability - HepG2 (AID 433; calls by dose curve;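 note: potency is the fitted concentration of half-maximal effect; potency for ATP loss meaning cytotoxicity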). To be noted: qHTS. The method in brief: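 Cytotoxicity read as ATP loss (CellTiter-Glo luminescence) after 40 hr compound exposure of HepG2, 1500 cells/well, 37 °C. AC50 by Hill equation; 0% set by DMSO, 100% inhibition by 100 uM tamoxifen.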
Assay [18] in a line: Cell Viability - LYMP2-021 (AID 974).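 Note: compound exposure lasts 24 hours at 37 °C; % is set by controls: 0 for no effect and ±100 for the full control effect; nearly all actives have a fitted effect of over 55% in size.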 Conditions: LYMP2-021 lymphoblastoid cells viability; series mostly up to 92.2 µM. The method in brief:
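ATP luminescence (CellTiter-Glo, 30 min RT) after 24 h compound exposure at 37 C; 2500 human lymphoblastoid cells/well, 5 h settle beforehand. Cytotoxicity = concentration-dependent ATP drop, AC50 by Hill fit.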

For assay [19], the target named is Thyroid hormone receptor beta (Homo sapiens) (UniProt P10828). The assay is described as follows: qHTS assay for small molecule antagonists of thyroid hormone receptor beta signaling (AID 588547; active = well fitted inhibition curve with a large enough effect in the signal ratio, with a control signal flat, not every such curve was filed as active; the % refers to the signal ratio;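 note: cells stimulated with 0.4 nM T3 agonist during compound exposure; % is set by controls: 0 for no effect and ±100 for the full control effect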). Conditions: TR-UAS-bla HEK293, beta-lactamase ratio, antagonist mode, 18 h. In outline: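 TR-UAS-bla GripTite HEK293 cells in 2% charcoal/dextran FBS medium were preincubated 4 h at 37 C, given compound (0.59 nM to 92 uM) plus 0.4 nM T3 (final) for 18 h, then CCF4 for 2 h at RT; Hill fit gave IC50.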

Assay [20] can be described thus: Cellular Toxicity (caspase-3) SK-N-SH (AID 661).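 Note: cells exposed to compound for 16 hours; 0% = DMSO basal and 100% = 10 µM staurosporine.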 To be noted: SK-N-SH caspase-3 activation, qHTS; series mostly up to 91.7 µM. In outline: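 Luminescent Caspase-Glo 3/7 read-out after 16 hr compound exposure of SK-N-SH neuroblastoma cells at 37 °C. Signal increase normalized to DMSO (basal) and 10 uM staurosporine (100%); AC50 from Hill equation fits of qHTS concentration-response data.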

Where “and” joins values, the source holds several entries; their conditions need not be identical. Equal entries are not always repeated. Unmarked numbers belong to inactive results. Results filed as inconclusive are left out. Calls of active or inactive are those of the source. Unless noted, calls come from the whole dose curve; as a rule, active = well fitted curve in the direction sought with a large enough effect; inconclusive = small, poorly fitted or top-dose-only effect, or another doubt; inactive = no such curve, though single readings can be large; an effect the other way counts as inactive or inconclusive.

Chain of Retinoic acid receptor RXR-alpha (Homo sapiens) (P19793 whole entry, looked up): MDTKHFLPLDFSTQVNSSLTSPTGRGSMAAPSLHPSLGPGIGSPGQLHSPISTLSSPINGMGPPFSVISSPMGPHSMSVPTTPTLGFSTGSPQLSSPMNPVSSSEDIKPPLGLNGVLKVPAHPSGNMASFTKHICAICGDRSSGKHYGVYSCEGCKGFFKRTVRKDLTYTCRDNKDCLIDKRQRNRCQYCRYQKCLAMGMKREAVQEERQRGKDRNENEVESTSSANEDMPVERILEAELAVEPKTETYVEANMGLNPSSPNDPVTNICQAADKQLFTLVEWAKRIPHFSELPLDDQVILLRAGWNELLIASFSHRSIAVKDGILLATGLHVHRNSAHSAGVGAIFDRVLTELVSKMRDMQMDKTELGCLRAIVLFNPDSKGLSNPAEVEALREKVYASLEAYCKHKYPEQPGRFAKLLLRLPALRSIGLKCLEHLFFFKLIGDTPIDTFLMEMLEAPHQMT
Chain of Nuclear receptor subfamily 1 group I member 2 (Rattus norvegicus) (Q9R1A7 whole entry, looked up): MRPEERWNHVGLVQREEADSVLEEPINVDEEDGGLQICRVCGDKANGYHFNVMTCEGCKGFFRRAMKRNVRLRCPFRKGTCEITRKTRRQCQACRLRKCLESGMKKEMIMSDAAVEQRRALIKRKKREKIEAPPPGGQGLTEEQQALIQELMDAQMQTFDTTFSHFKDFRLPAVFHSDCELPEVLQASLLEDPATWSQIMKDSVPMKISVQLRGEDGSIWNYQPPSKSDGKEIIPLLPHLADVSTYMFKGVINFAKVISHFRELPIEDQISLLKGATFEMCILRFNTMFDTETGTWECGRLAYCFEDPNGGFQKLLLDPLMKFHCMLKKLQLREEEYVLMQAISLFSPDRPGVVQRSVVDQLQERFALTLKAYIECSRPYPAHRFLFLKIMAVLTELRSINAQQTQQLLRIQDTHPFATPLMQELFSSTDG
Chain of Vitamin D3 receptor (Homo sapiens) (P11473 whole entry, looked up): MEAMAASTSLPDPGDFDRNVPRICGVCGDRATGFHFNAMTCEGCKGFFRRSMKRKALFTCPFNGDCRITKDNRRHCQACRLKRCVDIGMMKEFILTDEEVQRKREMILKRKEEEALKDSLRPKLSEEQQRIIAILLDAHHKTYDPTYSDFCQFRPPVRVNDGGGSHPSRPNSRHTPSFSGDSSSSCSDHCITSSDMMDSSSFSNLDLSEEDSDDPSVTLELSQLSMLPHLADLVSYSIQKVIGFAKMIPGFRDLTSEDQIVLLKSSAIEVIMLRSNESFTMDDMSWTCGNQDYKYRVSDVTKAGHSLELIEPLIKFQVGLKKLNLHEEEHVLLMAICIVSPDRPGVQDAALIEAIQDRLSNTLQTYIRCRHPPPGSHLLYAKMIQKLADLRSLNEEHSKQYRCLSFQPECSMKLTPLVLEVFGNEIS
Chain of Thyroid hormone receptor beta (Homo sapiens) (P10828 whole entry, looked up): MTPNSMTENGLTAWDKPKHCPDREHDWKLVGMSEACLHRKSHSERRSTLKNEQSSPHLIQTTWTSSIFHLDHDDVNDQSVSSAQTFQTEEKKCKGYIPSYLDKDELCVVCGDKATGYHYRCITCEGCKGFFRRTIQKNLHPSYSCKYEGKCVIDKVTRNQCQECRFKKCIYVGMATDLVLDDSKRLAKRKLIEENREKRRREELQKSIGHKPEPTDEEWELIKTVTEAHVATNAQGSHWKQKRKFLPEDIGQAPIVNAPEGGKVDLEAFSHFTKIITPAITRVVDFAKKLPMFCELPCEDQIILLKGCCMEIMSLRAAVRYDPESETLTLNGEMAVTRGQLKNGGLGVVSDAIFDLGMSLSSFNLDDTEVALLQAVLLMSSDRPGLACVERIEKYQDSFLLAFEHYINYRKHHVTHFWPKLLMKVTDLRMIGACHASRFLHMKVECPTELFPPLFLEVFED

Take `CCCCC(=O)Cl`: the Potency in assay [1] was > 92 µM. Moreover, the Potency entry in [2], in assay [3], in assay [5], in assay [6], in [8] and in [9] was “inactive” in each case. Besides, the Potency result in assay [10], in assay [11] and in assay [14] was “inactive” in each case. Moreover, the outcome in assay [4], in assay [7], in assay [12], in [13] and in assay [16] was inactive. Besides, in assay [15], the max response was 6.67%.

For the compound `CCOP(=S)(OCC)Oc1nc(Cl)c(Cl)cc1Cl`, the Potency in assay [17] and in assay [1] was > 92 µM in each case. In addition, the result in assay [4] and in [12] was inactive. The Potency result in [5], in assay [6], in assay [8], in assay [18], in [9] and in [11] was “inactive” each time. The Potency result in [14] is “inactive”. The activity change % (negative = inhibition) in assay [19] is 4.5% and 5.64% and -7.44%. Further, the max response in [15] is 6.81% [middle of 4 runs].

With `Cc1ccc2c(c1N)C(=O)c1ccccc1C2=O`, the Potency in assay [1] is > 92 µM; in [2], 3.98 µM (active). Also, the result in [4] and in assay [13] was inactive. Besides, the Potency entry in [20], in assay [5], in assay [8], in assay [18], in assay [9] and in assay [10] was “inactive” each time. The Potency entry in assay [11] and in assay [14] was “inactive” in each case. Moreover, the activity change % (negative = inhibition) in [19] is 1.36%.

Turning to `N#CCCCCC#N`, the Potency in assay [1] is > 92 µM. For the same compound, the Potency entry in assay [2], in assay [3], in assay [20], in [5], in assay [6] and in assay [8] was “inactive” throughout. Also, the Potency result in [18], in assay [9], in assay [10], in [11] and in assay [14] was “inactive” throughout. For the same compound, the outcome in [4], in [7], in assay [12], in assay [13] and in assay [16] was inactive. Further, in assay [19], the activity change % (negative = inhibition) is -18.7%. Further, the max response in [15] is 9.56%.

Take `C=COC(C)=O`: the Potency in assay [1] was > 92 µM. Further, the Potency result in assay [2], in [3], in [20], in [5], in assay [6] and in assay [8] was “inactive” throughout. The Potency entry in assay [18], in assay [9], in [10], in assay [11] and in [14] was “inactive” throughout. Besides, the compound was called inactive in assay [7], in [12] and in assay [16]. Further, the activity change % (negative = inhibition) in assay [19] is 0.373%. The max response in assay [15] is 2.31%.

Regarding `c1ccoc1`, the Potency in assay [17] was > 92 µM. Moreover, the Potency entry in assay [2], in assay [20], in assay [5], in [6], in [8] and in assay [18] was “inactive” in each case. Further, the Potency entry in assay [9], in assay [10], in assay [11] and in assay [14] was “inactive” throughout. Also, the result in assay [4], in assay [7], in assay [12], in assay [13] and in [16] was inactive. In assay [19], the activity change % (negative = inhibition) is 20.3%. Besides, in [15], the max response is 3.47%.

Consider `c1ccc(Nc2ccc(Nc3ccccc3)cc2)cc1`, for which the Potency in [17] was > 92 µM. Besides, the compound was classed as inactive in assay [4], in assay [7] and in [12]. Also, the Potency entry in assay [20], in [5], in assay [8], in [18], in assay [9] and in [10] was “inactive” throughout. For the same compound, the Potency result in [11] and in assay [14] was “inactive” each time.

Consider `ClC(Cl)(Cl)C(Cl)(Cl)Cl`, for which the Potency in assay [17] is > 92 µM. Also, the Potency result in [3], in [20], in assay [5], in assay [6], in assay [8] and in assay [18] was “inactive” in each case. Besides, the Potency result in assay [9], in [10], in assay [11] and in assay [14] was “inactive” in each case. For the same compound, the compound was called inactive in [4], in assay [7], in assay [12], in assay [13] and in assay [16]. In assay [19], the activity change % (negative = inhibition) was 3.45%. The max response in assay [15] is 6.05%.
